Reference: PubChem BioAssay (NCI)
About 83,000 compounds went through this panel and 20% of them were active in at least one assay; those are over-represented in the sample as a whole.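 The test compound was applied at a single concentration to cells in 96-well plates for 48 hours, and percent growth was recorded.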 A number with no mark means an inactive call. The calls were made as follows: active = growth percent below 10; inactive = the rest.

Each compound was assayed on MDA-MB-468 breast (assay: NCI-60 one-dose screen, 48 h (100 = growth as untreated, 0 = no growth, -100 = all killed)). Conditions: 10 µM unless noted.
With `Cc1ccn2cc(Cc3cc(=O)oc4c3ccc3ccccc34)c(=O)nc2c1` the growth was 117%.
Compound `CCNc1nc(C(F)(F)F)nc2c1sc(=S)n2-c1ccccc1` has a growth of 81.6%.
`Nc1n[nH]c2cccc(C#Cc3cccc(NC(=O)c4cccc(OC(F)(F)F)c4)c3)c12` was tested, and the growth was 106%.
In the case of `Nc1ccc(-c2nc3cc(Oc4ccc(Oc5ccc6[nH]c(-c7ccc(N)cc7)nc6c5)cc4)ccc3[nH]2)cc1`, the growth is reported as 90.3%.
With `O=C1[C@@H](OS(=O)(=O)CC(F)(F)F)[C@H](c2ccc(F)cn2)N1c1cc2c3ccccc3ccc2c2ccccc12` the growth was 89.4%.
